# Experimental data: publication PMC9838217, “Structure of SALL4 zinc finger domain reveals link between AT-rich DNA binding and Okihiro syndrome”
# Changes are numbered by the printed parent chain.
# Columns and labels:
# Test in all cases: HT-SELEX; high values mean tight binding
# Conditions in all cases: protein: recombinant; vector His6-GST; dsDNA, one strand shown
# SALL4 ZFC4 WT (HT-SELEX) = target: T1, SALL4 ZFC4 WT (HT-SELEX) (Mus musculus, UniProt Q8BX22 870-940)
# T1 sequence: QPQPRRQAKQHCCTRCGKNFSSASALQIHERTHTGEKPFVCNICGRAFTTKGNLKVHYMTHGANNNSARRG
# Summary of the method: (§1)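 Each canonical k-mer's binding signal is its read fraction expressed as fold change over the initial random library. Reads came from MiSeq sequencing, scanned for 6-mers, after up to 6 triplicate cycles in which purified recombinant mouse SALL4 zinc finger cluster 4 (residues 870–940, 1 µg) bound library DNA (1.5 µg first cycle, 200 ng later) in 100 µl of 10 mM Tris–HCl pH 7.5, 50 mM NaCl, poly(dI-dC), DTT for 10 min at room temperature. Complexes were then Ni2+ bead-captured, washed, PCR-amplified and reselected.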
# [1] = target: T2, SALL4 ZFC4 R900W (HT-SELEX) (Mus musculus, UniProt Q8BX22 870-940, R900W)
# T2 sequence: T1 sequence with R31W
# Summary of the method: as §1
# [2] = target: T3, SALL4 ZFC4 G921D (HT-SELEX) (Mus musculus, UniProt Q8BX22 870-940, G921D)
# T3 sequence: T1 sequence with G52D
# Summary of the method: as §1
sequence,measurement,setting,value
GTAATA,binding signal,SALL4 ZFC4 WT (HT-SELEX),2.33 ± 0.177 fold-change vs cycle 0
same,binding signal,[1],2.09 ± 0.144 fold-change vs cycle 0
same,binding signal,[2],1.81 ± 0.189 fold-change vs cycle 0
ACATGC,binding signal,SALL4 ZFC4 WT (HT-SELEX),0.613 ± 0.0259 fold-change vs cycle 0
same,binding signal,[1],0.7108 ± 0.0052 fold-change vs cycle 0
same,binding signal,[2],0.774 ± 0.017 fold-change vs cycle 0
ATCAGA,binding signal,SALL4 ZFC4 WT (HT-SELEX),1.37 ± 0.0717 fold-change vs cycle 0
same,binding signal,[1],1.43 ± 0.0639 fold-change vs cycle 0
same,binding signal,[2],1.38 ± 0.109 fold-change vs cycle 0
GAATAA,binding signal,SALL4 ZFC4 WT (HT-SELEX),2.13 ± 0.0471 fold-change vs cycle 0
same,binding signal,[1],2.1 ± 0.122 fold-change vs cycle 0
same,binding signal,[2],1.82 ± 0.178 fold-change vs cycle 0
CAAAAG,binding signal,SALL4 ZFC4 WT (HT-SELEX),1.03 ± 0.0267 fold-change vs cycle 0
same,binding signal,[1],1.17 ± 0.0219 fold-change vs cycle 0
same,binding signal,[2],1.153 ± 0.00875 fold-change vs cycle 0
GGTGAA,binding signal,SALL4 ZFC4 WT (HT-SELEX),0.8 ± 0.0301 fold-change vs cycle 0
same,binding signal,[1],0.905 ± 0.0496 fold-change vs cycle 0
same,binding signal,[2],0.952 ± 0.0511 fold-change vs cycle 0
CAGTAG,binding signal,SALL4 ZFC4 WT (HT-SELEX),0.806 ± 0.0679 fold-change vs cycle 0
same,binding signal,[1],0.908 ± 0.0926 fold-change vs cycle 0
same,binding signal,[2],0.954 ± 0.0684 fold-change vs cycle 0
CACGAC,binding signal,SALL4 ZFC4 WT (HT-SELEX),0.303 ± 0.0099 fold-change vs cycle 0
same,binding signal,[1],0.381 ± 0.0158 fold-change vs cycle 0
same,binding signal,[2],0.501 ± 0.0536 fold-change vs cycle 0
CAGTCC,binding signal,SALL4 ZFC4 WT (HT-SELEX),0.44 ± 0.0267 fold-change vs cycle 0
same,binding signal,[1],0.544 ± 0.0287 fold-change vs cycle 0
same,binding signal,[2],0.63 ± 0.0382 fold-change vs cycle 0
GTGAAA,binding signal,SALL4 ZFC4 WT (HT-SELEX),1.16 ± 0.0303 fold-change vs cycle 0
same,binding signal,[1],1.27 ± 0.0355 fold-change vs cycle 0
same,binding signal,[2],1.19 ± 0.0481 fold-change vs cycle 0
GTTGTA,binding signal,SALL4 ZFC4 WT (HT-SELEX),1.18 ± 0.0293 fold-change vs cycle 0
same,binding signal,[1],1.31 ± 0.0256 fold-change vs cycle 0
same,binding signal,[2],1.28 ± 0.0242 fold-change vs cycle 0
CTTAGC,binding signal,SALL4 ZFC4 WT (HT-SELEX),0.73 ± 0.019 fold-change vs cycle 0
same,binding signal,[1],0.843 ± 0.0192 fold-change vs cycle 0
same,binding signal,[2],0.8905 ± 0.00272 fold-change vs cycle 0
AGCATG,binding signal,SALL4 ZFC4 WT (HT-SELEX),0.713 ± 0.0228 fold-change vs cycle 0
same,binding signal,[1],0.806 ± 0.0264 fold-change vs cycle 0
same,binding signal,[2],0.882 ± 0.0429 fold-change vs cycle 0
AAGGAG,binding signal,SALL4 ZFC4 WT (HT-SELEX),1 ± 0.0181 fold-change vs cycle 0
same,binding signal,[1],1.14 ± 0.0427 fold-change vs cycle 0
same,binding signal,[2],1.13 ± 0.0474 fold-change vs cycle 0
TACAAA,binding signal,SALL4 ZFC4 WT (HT-SELEX),1.84 ± 0.0971 fold-change vs cycle 0
same,binding signal,[1],1.82 ± 0.0757 fold-change vs cycle 0
same,binding signal,[2],1.67 ± 0.0747 fold-change vs cycle 0
GAGAGC,binding signal,SALL4 ZFC4 WT (HT-SELEX),0.363 ± 0.00861 fold-change vs cycle 0
same,binding signal,[1],0.422 ± 0.0138 fold-change vs cycle 0
same,binding signal,[2],0.588 ± 0.0466 fold-change vs cycle 0
CATTAC,binding signal,SALL4 ZFC4 WT (HT-SELEX),1.43 ± 0.0799 fold-change vs cycle 0
same,binding signal,[1],1.52 ± 0.113 fold-change vs cycle 0
same,binding signal,[2],1.41 ± 0.113 fold-change vs cycle 0
ACTAAC,binding signal,SALL4 ZFC4 WT (HT-SELEX),1.38 ± 0.0461 fold-change vs cycle 0
same,binding signal,[1],1.53 ± 0.0676 fold-change vs cycle 0
same,binding signal,[2],1.43 ± 0.0927 fold-change vs cycle 0
AAAGGC,binding signal,SALL4 ZFC4 WT (HT-SELEX),0.475 ± 0.0422 fold-change vs cycle 0
same,binding signal,[1],0.571 ± 0.0175 fold-change vs cycle 0
same,binding signal,[2],0.688 ± 0.0599 fold-change vs cycle 0
AACTCA,binding signal,SALL4 ZFC4 WT (HT-SELEX),1.37 ± 0.0562 fold-change vs cycle 0
same,binding signal,[1],1.48 ± 0.0196 fold-change vs cycle 0
same,binding signal,[2],1.4 ± 0.113 fold-change vs cycle 0
ACGGTA,binding signal,SALL4 ZFC4 WT (HT-SELEX),0.715 ± 0.031 fold-change vs cycle 0
same,binding signal,[1],0.817 ± 0.0376 fold-change vs cycle 0
same,binding signal,[2],0.852 ± 0.0147 fold-change vs cycle 0
CATATC,binding signal,SALL4 ZFC4 WT (HT-SELEX),1.68 ± 0.148 fold-change vs cycle 0
same,binding signal,[1],1.44 ± 0.0706 fold-change vs cycle 0
same,binding signal,[2],1.39 ± 0.0818 fold-change vs cycle 0
ATATCA,binding signal,SALL4 ZFC4 WT (HT-SELEX),2.74 ± 0.247 fold-change vs cycle 0
same,binding signal,[1],2.05 ± 0.0942 fold-change vs cycle 0
same,binding signal,[2],1.83 ± 0.136 fold-change vs cycle 0
ACCTGC,binding signal,SALL4 ZFC4 WT (HT-SELEX),0.368 ± 0.0272 fold-change vs cycle 0
same,binding signal,[1],0.391 ± 0.01 fold-change vs cycle 0
same,binding signal,[2],0.516 ± 0.075 fold-change vs cycle 0
ACACCA,binding signal,SALL4 ZFC4 WT (HT-SELEX),0.735 ± 0.0297 fold-change vs cycle 0
same,binding signal,[1],0.841 ± 0.0318 fold-change vs cycle 0
same,binding signal,[2],0.903 ± 0.0271 fold-change vs cycle 0
ACGAGT,binding signal,SALL4 ZFC4 WT (HT-SELEX),0.767 ± 0.0224 fold-change vs cycle 0
same,binding signal,[1],0.897 ± 0.033 fold-change vs cycle 0
same,binding signal,[2],0.922 ± 0.0421 fold-change vs cycle 0
ACTTAT,binding signal,SALL4 ZFC4 WT (HT-SELEX),2.49 ± 0.156 fold-change vs cycle 0
same,binding signal,[1],2.19 ± 0.135 fold-change vs cycle 0
same,binding signal,[2],1.9 ± 0.197 fold-change vs cycle 0
ACCATC,binding signal,SALL4 ZFC4 WT (HT-SELEX),0.858 ± 0.0322 fold-change vs cycle 0
same,binding signal,[1],0.944 ± 0.0334 fold-change vs cycle 0
same,binding signal,[2],0.994 ± 0.0236 fold-change vs cycle 0
TAGGGA,binding signal,SALL4 ZFC4 WT (HT-SELEX),0.931 ± 0.0124 fold-change vs cycle 0
same,binding signal,[1],0.998 ± 0.0215 fold-change vs cycle 0
same,binding signal,[2],1.02 ± 0.0328 fold-change vs cycle 0
ACCCTA,binding signal,SALL4 ZFC4 WT (HT-SELEX),0.864 ± 0.0329 fold-change vs cycle 0
same,binding signal,[1],0.973 ± 0.0359 fold-change vs cycle 0
same,binding signal,[2],0.982 ± 0.053 fold-change vs cycle 0
TATTGA,binding signal,SALL4 ZFC4 WT (HT-SELEX),2.22 ± 0.167 fold-change vs cycle 0
same,binding signal,[1],2 ± 0.134 fold-change vs cycle 0
same,binding signal,[2],1.83 ± 0.179 fold-change vs cycle 0
CCTATC,binding signal,SALL4 ZFC4 WT (HT-SELEX),0.811 ± 0.0304 fold-change vs cycle 0
same,binding signal,[1],0.939 ± 0.00665 fold-change vs cycle 0
same,binding signal,[2],0.994 ± 0.0224 fold-change vs cycle 0
CTATTC,binding signal,SALL4 ZFC4 WT (HT-SELEX),1.3 ± 0.0236 fold-change vs cycle 0
same,binding signal,[1],1.46 ± 0.0185 fold-change vs cycle 0
same,binding signal,[2],1.39 ± 0.0918 fold-change vs cycle 0
ATGAGC,binding signal,SALL4 ZFC4 WT (HT-SELEX),0.659 ± 0.0207 fold-change vs cycle 0
same,binding signal,[1],0.736 ± 0.0172 fold-change vs cycle 0
same,binding signal,[2],0.836 ± 0.0347 fold-change vs cycle 0
ATCGTA,binding signal,SALL4 ZFC4 WT (HT-SELEX),1.24 ± 0.0384 fold-change vs cycle 0
same,binding signal,[1],1.28 ± 0.0284 fold-change vs cycle 0
same,binding signal,[2],1.29 ± 0.0379 fold-change vs cycle 0
CCACTA,binding signal,SALL4 ZFC4 WT (HT-SELEX),0.774 ± 0.0352 fold-change vs cycle 0
same,binding signal,[1],0.855 ± 0.0167 fold-change vs cycle 0
same,binding signal,[2],0.895 ± 0.0113 fold-change vs cycle 0
TACACA,binding signal,SALL4 ZFC4 WT (HT-SELEX),1.21 ± 0.07 fold-change vs cycle 0
same,binding signal,[1],1.3 ± 0.0721 fold-change vs cycle 0
same,binding signal,[2],1.29 ± 0.0617 fold-change vs cycle 0
ATCAGC,binding signal,SALL4 ZFC4 WT (HT-SELEX),0.664 ± 0.0167 fold-change vs cycle 0
same,binding signal,[1],0.738 ± 0.048 fold-change vs cycle 0
same,binding signal,[2],0.836 ± 0.0337 fold-change vs cycle 0
AATCTC,binding signal,SALL4 ZFC4 WT (HT-SELEX),1.38 ± 0.0549 fold-change vs cycle 0
same,binding signal,[1],1.5 ± 0.0336 fold-change vs cycle 0
same,binding signal,[2],1.43 ± 0.0651 fold-change vs cycle 0
AAAGTA,binding signal,SALL4 ZFC4 WT (HT-SELEX),1.92 ± 0.0856 fold-change vs cycle 0
same,binding signal,[1],1.98 ± 0.162 fold-change vs cycle 0
same,binding signal,[2],1.73 ± 0.169 fold-change vs cycle 0
GAATAC,binding signal,SALL4 ZFC4 WT (HT-SELEX),1.29 ± 0.026 fold-change vs cycle 0
same,binding signal,[1],1.41 ± 0.0467 fold-change vs cycle 0
same,binding signal,[2],1.34 ± 0.07 fold-change vs cycle 0
CGAGTA,binding signal,SALL4 ZFC4 WT (HT-SELEX),0.742 ± 0.0199 fold-change vs cycle 0
same,binding signal,[1],0.848 ± 0.0261 fold-change vs cycle 0
same,binding signal,[2],0.87 ± 0.0313 fold-change vs cycle 0
